Reference: the supplement of paper PMC12494721
Structures can show the parent of a compound that is named as a salt.

Key:
Details in all cases: incubation time: 27 h, anaerobic, 37 °C;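 for the amine columns active = adjusted P below 0.05 in both replicates with a change the same way and a mean fold change under 0.8 or over 1.25; inactive = the rest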
[1] = system: Clostridium sporogenes DSM 1664; assay: growth (OD595) fold change vs plate DMSO controls (fold change (ratio)); higher = more growth
Summary of the method: (§1)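 Growth is calculated as fold change against the median of the DMSO control wells on each plate. Readings at 595 nm from anaerobic mGAM cultures (96-well, 27 h, 37 °C) were blank-subtracted, background-corrected with 20 µM compound solutions in water, and converted to OD by a calibration factor of 5. Fold changes above 1.5 were recorded as NA, and results are means of 2 biological replicates.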

Escherichia coli IAI1 [2] = assay: as above
Summary of the method: as §1

[3] = system: Klebsiella aerogenes DSM 30053; assay: as above
Summary of the method: as §1

[4] = system: Ruminococcus gnavus DSM 108212; assay: as above
Summary of the method: as §1

[5] = system: Klebsiella aerogenes DSM 30053; assay: fold change of Histamine concentration vs plate DMSO controls (fold change (ratio)); higher = more amine produced, active = hit call of the paper (significant change in both replicates, either direction)
Summary of the method: (§2)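 Amines were quantified by LC–triple-quadrupole MS in dynamic MRM mode against external calibration curves, with drift correction within each batch. The samples were whole anaerobic mGAM cultures of four gut bacterial strains, grown for 27 h at 37 °C in 80 µL wells and extracted with cold acetonitrile/methanol with 0.1% formic acid, then centrifuged. Values are reported as fold change over DMSO controls on the same plate. The mean of 2 biological replicates is given.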

[6] = system: Clostridium sporogenes DSM 1664; assay: fold change of Tryptamine concentration vs plate DMSO controls (fold change (ratio)); higher = more amine produced, active = hit call of the paper (significant change in both replicates, either direction)
Summary of the method: as §2

[7] = system: Ruminococcus gnavus DSM 108212; assay: as above
Summary of the method: as §2

Escherichia coli IAI1 [8] = assay: fold change of Putrescine concentration vs plate DMSO controls (fold change (ratio)); higher = more amine produced, active = hit call of the paper (significant change in both replicates, either direction)
Summary of the method: as §2

[9] = system: Klebsiella aerogenes DSM 30053; assay: as above
Summary of the method: as §2

Escherichia coli IAI1 [10] = assay: fold change of Cadaverine concentration vs plate DMSO controls (fold change (ratio)); higher = more amine produced, active = hit call of the paper (significant change in both replicates, either direction)
Summary of the method: as §2

[11] = system: Klebsiella aerogenes DSM 30053; assay: as above
Summary of the method: as §2

[12] = system: Ruminococcus gnavus DSM 108212; assay: fold change of 2-Phenylethylamine concentration vs plate DMSO controls (fold change (ratio)); higher = more amine produced, active = hit call of the paper (significant change in both replicates, either direction)
Summary of the method: as §2

SMILES	growth [1]	growth (Escherichia coli IAI1 [2])	growth [3]	growth [4]	fold change of Histamine concentration [5]	fold change of Tryptamine concentration [6]	fold change of Tryptamine concentration [7]	fold change of Putrescine concentration (Escherichia coli IAI1 [8])	fold change of Putrescine concentration [9]	fold change of Cadaverine concentration (Escherichia coli IAI1 [10])	fold change of Cadaverine concentration [11]	fold change of 2-Phenylethylamine concentration [12]
C[C@]12C[C@H](O)[C@H]3[C@@H](CCC4=CC(=O)CC[C@@]43C)[C@@H]1CC[C@@H]2C(=O)CO [Corticosterone] (20 µM)	0.994	1.05	1.07	1.11	0.992 (inactive)	0.971 (inactive)	0.998 (inactive)	1.05 (inactive)	0.99 (inactive)	1.01 (inactive)	1 (inactive)	1.04 (inactive)
CCc1ccc(C(=O)C(C)CN2CCCCC2)cc1 (centres undefined) [Eperisone Hydrochloride] (20 µM)	1.04	0.959	0.959	0.991	0.995 (inactive)	1.04 (inactive)	0.954 (inactive)	0.986 (inactive)	0.98 (inactive)	0.992 (inactive)	0.991 (inactive)	1.02 (inactive)
Cn1nnc2c(C(N)=O)ncn2c1=O [Temozolomide] (20 µM)	1.09	0.982	0.992	1.23	0.956 (inactive)	0.977 (inactive)	1.02 (inactive)	1 (inactive)	0.989 (inactive)	1.02 (inactive)	0.998 (inactive)	1.01 (inactive)
Cc1cccc(C)c1OCC(=O)N[C@@H](Cc1ccccc1)[C@@H](O)C[C@H](Cc1ccccc1)NC(=O)[C@H](C(C)C)N1CCCNC1=O [Lopinavir] (20 µM)	1.12	1.01	1.19	1.31	0.963 (inactive)	0.892 (inactive)	0.986 (inactive)	0.989 (inactive)	1.04 (inactive)	1.02 (inactive)	1.02 (inactive)	0.997 (inactive)
CN(C)CCOC(=O)COc1ccc(Cl)cc1 [Meclofenoxate hydrochloride] (20 µM)	1.13	1.02	1.01	0.995	1.11 (inactive)	0.931 (inactive)	0.958 (inactive)	1 (inactive)	1.01 (inactive)	1.02 (inactive)	0.979 (inactive)	0.895 (inactive)
COc1ccc(C[C@@H]2c3cc(OC)c(OC)cc3CC[N@+]2(C)CCC(=O)OCCCCCOC(=O)CC[N@@+]2(C)CCc3cc(OC)c(OC)cc3[C@H]2Cc2ccc(OC)c(OC)c2)cc1OC [Cisatracurium besylate] (20 µM)	1.4	1.01	1.05	1.01	0.758 (inactive)	1.05 (inactive)	1.03 (inactive)	0.918 (inactive)	0.929 (inactive)	0.944 (inactive)	1.07 (inactive)	1.01 (inactive)
O=c1[nH]c(=O)n([C@H]2C[C@H](O)[C@@H](CO)O2)cc1I [Idoxuridine] (20 µM)	0.856	1.02	1.04	0.871	1.03 (inactive)	1.25 (active)	1.05 (inactive)	1.18 (inactive)	1.02 (inactive)	0.982 (inactive)	1 (inactive)	1.08 (inactive)
CN[C@@H]1[C@H](O[C@H]2[C@H](O[C@H]3[C@H](O)[C@@H](O)[C@H](NC(=N)N)[C@@H](O)[C@@H]3NC(=N)N)O[C@@H](C)[C@]2(O)CO)O[C@@H](CO)[C@H](O)[C@H]1O [Dihydrostreptomycin sulfate] (20 µM)	1.08	0.98	0.92	0.933	0.704 (inactive)	1.25 (inactive)	0.984 (inactive)	0.958 (inactive)	0.922 (inactive)	1.01 (inactive)	0.993 (inactive)	0.991 (inactive)
Cc1c(Nc2ncccc2C(=O)O)cccc1C(F)(F)F [Flunixin meglumine] (20 µM)	0.944	1.04	1.05	1.15	0.909 (inactive)	1.03 (inactive)	0.992 (inactive)	1.07 (inactive)	0.959 (inactive)	1.01 (inactive)	1 (inactive)	1.02 (inactive)
Nc1ncnc2c1ncn2[C@@H]1O[C@H](CO)[C@@H](O)[C@@H]1O [Vidarabine] (20 µM)	1.1	1.07	0.99	0.857	1.05 (inactive)	0.947 (inactive)	0.935 (inactive)	1.11 (inactive)	1.02 (inactive)	0.957 (inactive)	0.989 (inactive)	0.976 (inactive)
COc1ccc2c3c1O[C@H]1C[C@@H](O)C=C[C@@]31CCN(C)C2 [Galanthamine hydrobromide] (20 µM)	0.93	1.06	1.04	0.846	1.01 (inactive)	1.01 (inactive)	1.01 (inactive)	1.03 (inactive)	1 (inactive)	0.979 (inactive)	0.999 (inactive)	1 (inactive)
Cc1onc(-c2ccccc2Cl)c1C(=O)N[C@@H]1C(=O)N2[C@@H]1SC(C)(C)[C@@H]2C(=O)O [Cloxacillin sodium salt] (20 µM)	0	1.02	1.08	0.171	0.987 (inactive)	0.0211 (active)	0.0749 (active)	0.997 (inactive)	1.02 (inactive)	0.999 (inactive)	1.02 (inactive)	0.0503 (active)
